Screens (PubChem BioAssay)
D1 PAM = human D1 dopamine receptor positive modulation; P21728; hit rate 0.036% among 360,000; potentiation, % at 10 µM; HEK293 TREx D1 cells, calcium flux, dopamine EC20 potentiation; in the data active = potentiation above about 30%; also: 0% is about no effect
LDHA block = LDHA (human) enzyme inhibition; hit rate 0.15% among 480,000; activity change, % (values are at about 110 or 230 µM); AID 1347041; purified LDHA, NADH/diaphorase-resazurin fluorescence; active compounds read low; P00338; in the data active = activity change below about -30%;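 also: plate controls were DMSO wells for no effect and wells without enzyme for full effect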
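Remaining NADH was detected by diaphorase (0.133 mg/mL) converting 37 µM resazurin to fluorescent resorufin, read at 0 and 20 minutes. The preceding 5-minute room-temperature reaction used 2 nM LDHA, 0.2 mM sodium pyruvate and 0.06 mM NADH at pH 7.4.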
TRHR ag = agonists of human TRH receptor; P34981; TRHR cells, calcium flux fluo-8, FDSS agonist mode; activation, % at 2 µM; hit rate 0.18% among 360,000; also: 0% is about no effect
Target sequence (P34981 whole entry, looked up): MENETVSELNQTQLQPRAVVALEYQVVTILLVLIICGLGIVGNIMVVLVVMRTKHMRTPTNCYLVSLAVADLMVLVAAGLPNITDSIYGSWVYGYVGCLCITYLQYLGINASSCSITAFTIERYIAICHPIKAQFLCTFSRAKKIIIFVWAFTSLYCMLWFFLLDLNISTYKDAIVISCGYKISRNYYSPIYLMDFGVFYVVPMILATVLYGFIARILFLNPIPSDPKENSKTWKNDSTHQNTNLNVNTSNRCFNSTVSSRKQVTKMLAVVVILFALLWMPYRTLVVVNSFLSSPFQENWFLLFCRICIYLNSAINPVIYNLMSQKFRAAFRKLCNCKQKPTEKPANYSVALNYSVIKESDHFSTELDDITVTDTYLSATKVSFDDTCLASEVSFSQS
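Agonist-mode FDSS calcium read (Ex 480/Em 530, 1 s cycles) in 1536-well TRHR cells with fluo-8 dye, after 10-cycle baseline and 23 nL compound addition; TRH at EC20 (10 nM final) added afterwards for the enhancer phase.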
TRHR PAM = TRH receptor (human) allosteric enhancement; P34981; TRHR cells, fluo-8 calcium fluorescence, EC20 TRH enhancement; enhancement, % at 2 µM; hit rate 0.66% among 360,000; in the data active = enhancement above about 30%; also: 0% is about no effect
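Enhancer read-out: after compound pinning and an initial kinetic agonist-mode read, an EC20 of TRH (10 nM final) was injected and fluo-8 calcium signal (Ex 480/Em 530) followed at 1 s/cycle for 100 cycles in TRHR-expressing cells.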
D1 agonist = human D1 receptor agonism | HEK293 T-REx D1 cells, calcium flux, agonist mode | hit rate 1% among 360,000 | activation, % at 2 µM; also: 0% is about no effect
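Tetracycline-induced HEK293 TREx D1 cells, force-coupled to calcium signalling, were dye-loaded with a no-wash calcium kit. Compound was pin-added after a 10 s baseline. Fluorescence was read kinetically at 1 cycle/s for 180 s, with calcium rises flagged as agonism.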
D1 antagonist = antagonists of human D1 dopamine receptor | hit rate 3.2% among 360,000 | P21728 | AID 504652 | HEK293 TREx D1 cells, calcium flux, dopamine EC80; active compounds read low | activity change, negative = inhibition, % at 10 µM; in the data active = activity change below about -30%; also: % is scaled to controls: 0 for no effect and ±100 for the full control effect
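Tetracycline-induced HEK293 Trex D1 cells, force-coupled to calcium, dye-loaded; compounds added and read 180 s, then EC80 dopamine added and calcium flux tracked kinetically another 180 s.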
Starred values were filed as active, the others as inactive; / = no result shown. Rows were chosen to be rich in hits. Some 3.6% of all compounds tested hit in one or more screens of this group. Rule as the data show it, unless noted: active = activation above about 30%; inactive = the rest.

SMILES	D1 PAM	LDHA block	TRHR ag	TRHR PAM	D1 agonist	D1 antagonist
COc1cccc(OCc2ccc(Cl)cc2)c1C#N	-6.0	-1.0	-0.1	-0.2	2.2	-51.1*
CC(OC(=O)C1CCN(c2ccc(C(F)(F)F)cn2)CC1)C(=O)c1ccccc1 (stereo unspecified)	-4.6	4.4	-0.8	5.8	21.5	-31.9*
COc1ccc(S(=O)(=O)N2CCCC(C(=O)NCc3cccnc3)C2)cc1 (stereo unspecified)	0.8	-1.9	0.1	7.0	1.1	9.4
Cc1ccc2cc(C(c3nnnn3C3CCCC3)N(Cc3ccccc3)Cc3ccco3)c(=O)[nH]c2c1 (stereo unspecified)	-2.0	-7.2	-0.8	6.5	1.5	-10.4
Cc1ccc(Nc2nc(-c3ccc(F)cc3)cs2)nc1	-5.8	-0.4	2.3	2.2	2.4	-36.8*
CC(C)CN(C(=O)COC(=O)c1ccccc1SCC(=O)NC1CCCCCC1)C1CCS(=O)(=O)C1 (stereo unspecified)	1.8	-8.8	0.3	1.8	1.4	-41.8*
COc1ccc(OC)c(-n2nnnc2SCC(=O)Nc2ccccc2N2CCOCC2)c1	-2.2	-4.3	-0.4	3.1	-0.1	-34.3*
O=C(COC(=O)C1CCOCC1)c1ccc2c(c1)OCO2	/	-11.6	/	/	/	/
O=C(OCc1cccc2ccccc12)c1cc2ccccc2[nH]1	/	10.0	/	/	/	/
Cc1[nH]n(-c2ccc([N+](=O)[O-])cc2)c(=O)c1C=NCCc1c[nH]c2ccccc12	-7.2	-1.1	-0.3	-6.8	-1.1	-36.1*
COc1ccc(-c2cn3cccnc3n2)cc1NC(=O)c1cc(C)cc(C)c1	2.1	-0.5	-0.3	-4.4	-0.6	-87.4*
Cc1ccc(-c2cn3cccnc3n2)cc1NC(=O)Cc1ccccc1	0.2	0.5	0.5	4.0	0.9	-72.7*
CC(=O)c1ccc(NS(=O)(=O)c2c(C)cc(C)cc2C)cc1	-0.8	-6.2	-0.3	2.6	3.6	-5.4
Cc1ccc(S(=O)(=O)N2CCOCC2)cc1NC(=O)COC(=O)CCn1c(C)csc1=O	-0.9	-5.6	-0.5	-4.7	4.5	-4.4
O=C(CC1C(=O)NCCN1Cc1c(F)cccc1Cl)NCc1ccccc1 (stereo unspecified)	5.7	-1.3	-0.1	20.4	1.0	-0.6
COc1ccccc1NC(=O)C1CCCN(S(=O)(=O)c2ccccc2)C1 (stereo unspecified)	3.5	-9.3	0.4	1.6	4.4	-30.9*
Cc1ccc(C)c(S(=O)(=O)N2CCC3(CC2)OCCO3)c1	-3.0	-0.9	-0.1	1.0	35.9*	10.0
COc1ccc([C@@H]2CC(=O)c3c(O)cc(O)cc3O2)cc1O	-0.8	-7.3	-0.3	-0.6	-2.2	-15.1
Cn1cc(CN2CCC(CO)(CCCc3ccccc3)CC2)c(-c2ccccc2)n1	-4.9	-5.0	-1.2	-8.2	47.0*	-1.5
COc1ccc(S(=O)(=O)N2CCC(O)(c3ccc(Cl)cc3)CC2)cc1	-7.0	-1.3	0.6	0.0	10.8	-35.8*
CCOC(=O)c1c(C)[nH]c(C(=O)COC(=O)CN2C(=O)C3CCCCC3C2=O)c1C (stereo unspecified)	1.4	-7.5	0.4	31.3*	5.7	-15.8
CCN(CC)C(=O)CSc1nnc(-c2ccccc2OC)n1N	/	-0.8	/	/	/	/
Cc1cc(N/N=C/c2ccc([N+](=O)[O-])o2)nc2ccccc12	0.9	-8.1	21.4	7.1	47.8*	2.2
COC(=O)c1cc(NC(=O)OCc2ccccc2)cc(C(=O)OC)c1	/	-22.6	/	/	/	/
CCOCCCN1C(=O)CN(C2CCCCC2)C(=O)C1c1ccc(OC)c(OC)c1 (stereo unspecified)	-1.5	0.7	0.4	1.9	1.3	4.6
SMILES	D1 PAM	LDHA block	TRHR ag	TRHR PAM	D1 agonist	D1 antagonist
Cc1cc(C)c2c(N)c3cccc(C)c3nc2n1	1.6	-1.5	7.1	7.0	54.4*	5.3
O=C(Nc1ccc(-c2nc3cc(Cl)ccc3o2)cc1)c1cc(Br)ccc1Cl	-1.2	-12.5	-0.5	2.5	4.7	-9.3
COc1cc(OC)cc(C(=O)/C(=C\c2ccncc2)c2nc3ccccc3o2)c1	/	-1.0	/	/	/	/
COc1ccc(OC)c(NC(=O)N2CCCC(C(=O)c3ccccc3OC)C2)c1 (stereo unspecified)	-8.4	-16.9	-1.7	-0.2	1.2	-36.3*
C[C@H](NC(=O)N1CCn2c1nc1ccccc12)C(=O)NC1CC1	-3.4	-4.3	0.1	-22.7	-1.5	-85.0*
CCCN(C(=O)c1sc2nc3n(c(=O)c2c1C)CCCC3)c1ccccc1C	0.6	-0.7	0.1	0.8	2.8	4.8
CCCCn1cnc2c1c(=O)n(CC(=O)Nc1ccccc1C(C)C)c(=O)n2CCC	/	7.4	/	/	/	/
CC(C)CCC(CC(C)O)C(=O)NN (stereo unspecified)	/	-8.8	/	/	/	/
O=[N+]([O-])c1ccc(C(O)CN2CCN(c3ccccc3)CC2)cc1 (stereo unspecified)	2.4	-4.2	0.6	-2.2	5.5	-0.7
Cc1ccccc1CSCCNC(=O)CN(c1ccccc1)S(=O)(=O)N(C)C	-0.6	-8.2	-0.7	-9.8	1.7	-12.1
CC1CCN(S(=O)(=O)c2ccc(NC(=O)Cn3cnc4c3c(=O)n(C)c(=O)n4C)cc2)CC1	/	-7.7	/	/	/	/
S=C(NCCSc1ccc(Cl)cc1)NCCc1ccccc1	/	0.5	/	/	/	/
O=C(O)c1ccc(-n2ncc(Cl)c(Cl)c2=O)cc1	/	-10.5	/	/	/	/
Cn1nc(C(=O)NC2CCCC2)c2ccccc2c1=O	-9.4	-6.7	0.1	-8.2	0.8	11.8
O=C(C1=C[C@H](c2ccc(Br)cc2)C[C@H](OCc2ccc(CO)cc2)O1)N1CCOCC1	-1.9	-3.8	0.4	4.4	2.3	-33.0*
O=C(NCCCCc1ccccc1)NCc1ccc(CN2CCCC2)cc1	/	9.5	/	/	/	/
O=c1c(C=Nc2ccc(Cl)cc2)c[nH]n1-c1cccc(Cl)n1	1.6	-51.7*	-0.1	-8.2	0.6	4.3
Cc1cc(C(c2ccc(Cl)cc2)N2CCN(C)CC2)c(NC(=O)c2ccco2)s1 (stereo unspecified)	/	-0.3	/	/	/	/
O=[N+]([O-])c1ccc(Cl)c(-c2ccc(/C=N/n3cnnc3)o2)c1	-0.6	9.6	-1.0	-4.2	-0.1	-41.7*
O=C(NCc1ccncc1)C1CCN(S(=O)(=O)c2cccc(C(F)(F)F)c2)CC1	-4.7	-4.8	-0.4	3.3	1.2	0.9
CC(C)CCCC(C)CC1C(C#N)=C(N)SC(N)=C1C#N (stereo unspecified)	/	2.5	/	/	/	/
